From PubChem BioAssay (Tox21)
Unmarked numbers belong to inactive results. Results filed as inconclusive are left out. Entries that show only a call come without a potency. Active and inactive are the calls of the source. Unless noted, calls follow the shape of the full dose curve.

Columns and labels:
[1] = Nuclear factor erythroid 2-related factor 2/antioxidant responsive element (Nrf2/ARE) small molecule agonists: qHTS cell viability counter screen in human keratinocytes (AID 1919968; active = well fitted curve in the direction sought with a large enough effect in the repeat runs; an effect the other way counts as inactive or inconclusive; also: nearly all actives have a fitted effect of over 55% in size; also: potency is read from the fitted curve at half-maximal effect)
In short: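 HaCaT ARE reporter line, 1,500 cells/well; 5 h settle, 37 C/5% CO2; cpd in DMSO pinned; 23 h exposure; CellTiter-Fluor, 1 h; fluorescence.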

[2] = Nuclear factor erythroid 2-related factor 2/antioxidant responsive element (Nrf2/ARE) small molecule agonists: luciferase reporter gene qHTS assay in human keratinocytes (AID 1919969); also: nearly all actives have a fitted effect of over 35% in size; also: potency is read from the fitted curve at half-maximal effect
[3] = molecular target: KiSS-1 receptor (Homo sapiens) (UniProt Q969F8); experiment: Human kisspeptin (KISS1R) small molecule agonists, calcium flux assay in KISS1R-HEK293 cells (AID 1920064; active = well fitted curve in the direction sought with a large enough effect in the repeat runs; an effect the other way counts as inactive or inconclusive)
Chain of KiSS-1 receptor (Homo sapiens) (Q969F8 whole entry, looked up): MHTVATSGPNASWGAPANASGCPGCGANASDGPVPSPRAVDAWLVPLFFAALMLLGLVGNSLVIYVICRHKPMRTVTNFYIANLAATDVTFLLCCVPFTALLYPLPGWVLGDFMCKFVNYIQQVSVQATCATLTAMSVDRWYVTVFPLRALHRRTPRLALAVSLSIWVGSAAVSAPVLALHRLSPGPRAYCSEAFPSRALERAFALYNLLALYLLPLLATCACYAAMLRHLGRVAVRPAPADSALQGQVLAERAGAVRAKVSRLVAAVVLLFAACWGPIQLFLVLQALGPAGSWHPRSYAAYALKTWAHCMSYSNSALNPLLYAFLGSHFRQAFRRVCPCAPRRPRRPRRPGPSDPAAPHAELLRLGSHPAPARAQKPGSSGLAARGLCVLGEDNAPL
In short: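 Stable human KISS1R HEK293 line; 18 h plating, 37 C/5% CO2; calcium dye 1 h 37 C; compound pin transfer; kinetic fluorescence Ex/Em 480/540, 3 min.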

[4] = G protein-coupled receptor (GPCR) small molecule agonists, calcium flux assay: HEK293 wild type cell line counter screen (AID 1920065); also: potency is read from the fitted curve at half-maximal effect
In short: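 Kinetic fluorescence at Ex/Em 480/540, recorded every second over 3 min, served as the read-out after compound addition. Each compound was tested at 15 concentrations in triplicate on cells pre-loaded with calcium dye for 1 h.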

[5] = p53 small molecule agonists, cell-based qHTS assay with human liver microsomes (AID 1963577)
In short: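 Compounds act here after metabolic activation: human liver microsomes and NADPH, both at 0.5 mg/mL final, were co-added to p53RE-bla cells. Incubation ran 16 h at 37 C, followed by LiveBLAzer detection.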

[6] = p53 small molecule agonists, cell-based qHTS assay: qHTS cell viability counter screen (AID 1963581); also: nearly all actives have a fitted effect of over 45% in size; also: potency is read from the fitted curve at half-maximal effect
In short: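 HCT-116 p53RE-bla cells, 4,000/well, plated 5 h before compound pin transfer; 16 h at 37 C; bla substrate 2 h RT; then CellTiter-Glo, 30 min RT, luminescence.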

[7] = p53 small molecule agonists, cell-based qHTS assay (AID 1963582; active = well fitted activation curve with a large enough effect in the signal ratio in the repeat runs, not every such curve was filed as active; the % refers to the signal ratio)
In short: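 Reporter line: p53RE-bla. Pre-incubation 5 h, 37 C, 5% CO2; compound (DMSO, pin tool) 16 h, 37 C; B/G FRET substrate 2 h RT; fluorescence intensity read.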

[8] = molecular target: 5-hydroxytryptamine receptor 2A (Homo sapiens) (UniProt P28223); experiment: 5-hydroxytryptamine receptor 2A (HTR2A) small molecule antagonists, cell-based qHTS assay (AID 1963586); also: nearly all actives have a fitted effect of over 45% in size
Chain of 5-hydroxytryptamine receptor 2A (Homo sapiens) (P28223 whole entry, looked up): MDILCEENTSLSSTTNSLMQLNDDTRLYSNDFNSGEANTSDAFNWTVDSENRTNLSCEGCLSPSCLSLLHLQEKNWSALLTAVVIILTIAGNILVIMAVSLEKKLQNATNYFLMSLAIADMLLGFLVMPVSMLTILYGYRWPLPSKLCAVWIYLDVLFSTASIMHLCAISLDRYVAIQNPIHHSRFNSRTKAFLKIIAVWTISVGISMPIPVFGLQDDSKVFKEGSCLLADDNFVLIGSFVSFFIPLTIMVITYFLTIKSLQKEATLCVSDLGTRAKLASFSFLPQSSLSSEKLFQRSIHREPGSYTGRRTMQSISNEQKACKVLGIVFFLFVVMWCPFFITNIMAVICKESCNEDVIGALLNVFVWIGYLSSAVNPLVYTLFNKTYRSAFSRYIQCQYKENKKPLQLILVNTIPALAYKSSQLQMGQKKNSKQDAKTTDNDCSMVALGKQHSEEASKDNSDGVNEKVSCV
In short: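 Antagonist-mode intracellular calcium assay: DOI (4 nM) added after 5 min compound pre-incubation at room temperature to dye-loaded HTR2A-CHO cells. Fluorescence followed for 3 min, sampled every second.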

[9] = molecular target: 5-hydroxytryptamine receptor 2A (Homo sapiens) (UniProt P28223); experiment: 5-hydroxytryptamine receptor 2A (HTR2A) small molecule agonists, cell-based qHTS assay (AID 1963587); also: nearly all actives have a fitted effect of over 30% in size; also: potency is read from the fitted curve at half-maximal effect
In short: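 HTR2A-CHO cells, plated 18 h at 37 C/5% CO2, dye-loaded 1 h at 37 C; compounds in DMSO added by pin tool (agonist mode). Intracellular calcium flux read as kinetic fluorescence on FDSS over 2 min at 1 s intervals.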

[10] = molecular target: Muscarinic acetylcholine receptor M1 (Homo sapiens) (UniProt P11229); experiment: Cholinergic receptor muscarinic 1 (CHRM1) small molecule antagonists, cell-based qHTS assay (AID 1963588); also: nearly all actives have a fitted effect of over 40% in size
Chain of Muscarinic acetylcholine receptor M1 (Homo sapiens) (P11229 whole entry, looked up): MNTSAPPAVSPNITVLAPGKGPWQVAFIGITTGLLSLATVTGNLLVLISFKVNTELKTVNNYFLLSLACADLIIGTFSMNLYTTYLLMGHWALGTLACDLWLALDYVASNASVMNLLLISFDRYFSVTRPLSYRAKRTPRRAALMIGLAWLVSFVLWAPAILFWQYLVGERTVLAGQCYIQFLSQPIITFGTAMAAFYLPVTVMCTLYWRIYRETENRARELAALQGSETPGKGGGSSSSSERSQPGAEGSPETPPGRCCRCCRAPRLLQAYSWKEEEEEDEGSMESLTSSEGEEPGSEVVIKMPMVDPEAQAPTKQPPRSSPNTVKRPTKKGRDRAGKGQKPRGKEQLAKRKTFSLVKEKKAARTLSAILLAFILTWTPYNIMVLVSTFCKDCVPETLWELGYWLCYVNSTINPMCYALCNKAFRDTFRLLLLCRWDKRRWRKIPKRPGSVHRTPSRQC
In short: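 CHRM1-CHO calcium-flux assay, antagonist mode. Cells were seeded 18 h, dye-loaded 1 h at 37 C and given compound for 5 min at RT, then acetylcholine was added at 50nM. FDSS fluorescence was read 3 min; 15 concentrations, three runs.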

[11] = molecular target: Muscarinic acetylcholine receptor M1 (Homo sapiens) (UniProt P11229); experiment: Cholinergic receptor muscarinic 1 (CHRM1) small molecule agonists, cell-based qHTS assay (AID 1963589); also: nearly all actives have a fitted effect of over 35% in size
In short: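 Human M1 in stable CHO line; 18 h plating, 1 h dye load 37 C; cpd added (agonist mode); Ca2+ fluorescence kinetic read, 1 s intervals; 15 conc, 3 runs.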

[12] = cAMP Responsive Elements (CRE) small molecule antagonists, cell-based qHTS assay (AID 1963591; active = well fitted inhibition curve with a large enough effect in the signal ratio in the repeat runs, not every such curve was filed as active; the % refers to the signal ratio)
In short: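 Beta-lactamase reporter read by FRET substrate (LiveBLAzer B/G) after 2 h at room temperature. CRE-bla HEK293T cells had received compound plus 0.25 uM (final) NKH477 for 3 h at 37 °C.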

[13] = molecular target: Beta-2 adrenergic receptor (Homo sapiens) (UniProt P07550); experiment: Adrenergic beta2 receptor (ADRB2) small molecule antagonists, cell-based qHTS assay (AID 1963592); also: series mostly up to about 92 µM; nearly all actives have a fitted effect of over 50% in size
Chain of Beta-2 adrenergic receptor (Homo sapiens) (P07550 whole entry, looked up): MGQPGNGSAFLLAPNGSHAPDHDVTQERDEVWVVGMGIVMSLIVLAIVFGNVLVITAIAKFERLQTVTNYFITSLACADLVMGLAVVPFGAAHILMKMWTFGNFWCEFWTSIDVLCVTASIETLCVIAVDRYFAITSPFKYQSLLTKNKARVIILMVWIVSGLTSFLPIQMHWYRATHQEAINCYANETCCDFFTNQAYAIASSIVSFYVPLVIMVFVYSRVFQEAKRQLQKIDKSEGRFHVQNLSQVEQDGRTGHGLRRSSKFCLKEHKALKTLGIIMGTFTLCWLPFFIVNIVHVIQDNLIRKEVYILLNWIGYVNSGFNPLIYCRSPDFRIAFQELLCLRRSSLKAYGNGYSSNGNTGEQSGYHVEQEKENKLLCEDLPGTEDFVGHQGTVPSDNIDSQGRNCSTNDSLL
In short: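 Cells (CHO, stable ADRB2 overexpression) incubated 18-20hr at 37C; compounds added from DMSO; agonist mix (1nM isoproterenol, 100uM IBMX, 25uM Ro-20-1724) added; 0.5hr RT; d2-cAMP and anti-cAMP-cryptate added; 1hr RT; 665/615 nm read.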

[14] = molecular target: D(2) dopamine receptor (Homo sapiens) (UniProt P14416); experiment: Dopamine D2 receptor (DRD2) small molecule agonists, cell-based qHTS assay (AID 1963594); also: nearly all actives have a fitted effect of over 35% in size; also: potency is read from the fitted curve at half-maximal effect
Chain of D(2) dopamine receptor (Homo sapiens) (P14416 whole entry, looked up): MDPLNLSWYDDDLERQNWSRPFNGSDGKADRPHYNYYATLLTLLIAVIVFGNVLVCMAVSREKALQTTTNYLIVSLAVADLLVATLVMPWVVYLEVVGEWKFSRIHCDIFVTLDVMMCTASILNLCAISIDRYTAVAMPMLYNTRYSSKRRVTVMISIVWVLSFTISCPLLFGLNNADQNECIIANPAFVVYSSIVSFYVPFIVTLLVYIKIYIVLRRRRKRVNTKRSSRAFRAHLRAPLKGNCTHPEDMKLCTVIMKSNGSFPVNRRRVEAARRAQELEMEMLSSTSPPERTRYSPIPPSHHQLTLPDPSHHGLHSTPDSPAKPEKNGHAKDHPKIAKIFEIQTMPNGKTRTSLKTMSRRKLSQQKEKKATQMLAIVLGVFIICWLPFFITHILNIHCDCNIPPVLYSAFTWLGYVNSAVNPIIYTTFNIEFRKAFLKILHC
In short: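 HEK293 cells stably expressing DRD2 were cultured 24 h at 37 C, then given Ro20-1724 (0.1 mM final) and compounds for 10 min at room temperature. NKH477 (200nM) was then added for 30 min. cAMP was read by HTRF.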

[15] = molecular target: D(2) dopamine receptor (Homo sapiens) (UniProt P14416); experiment: Dopamine D2 receptor (DRD2) small molecule antagonists, cell-based qHTS assay (AID 1963595; active = well fitted inhibition curve with a large enough effect in the signal ratio in the repeat runs, with a control signal flat; the % refers to the signal ratio; also: potency is read from the fitted curve at half-maximal effect)
In short: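 In this cell-based antagonist screen, compounds act for 10 min at room temperature before a 30 min challenge with 12 nM quinpirole and 200 nM NKH477. cAMP is quantified by HTRF competition in DRD2-HEK293 cells containing 0.1 mM Ro20-1724.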

[16] = p53 small molecule agonists, cell-based qHTS assay with rat liver microsomes (AID 1963578)
In short: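 Read-out is beta-lactamase reporter fluorescence (LiveBLAzer, 2 h, room temperature, dark) in p53RE-bla cells treated 16 h at 37 C with compound, rat liver microsomes and NADPH, both 0.5 mg/mL final.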

[17] = p53 small molecule agonists, cell-based qHTS assay with human liver microsomes: qHTS cell viability counter screen (AID 1963579); also: nearly all actives have a fitted effect of over 45% in size; also: potency is read from the fitted curve at half-maximal effect
In short: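 Cells carrying the p53 response-element beta-lactamase reporter are treated for 16 h at 37 C with test compounds in the presence of human liver microsomes and NADPH (both 0.5 mg/mL final); ATP-based CellTiter-Glo luminescence then reports viability.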

[18] = cAMP Responsive Elements (CRE) small molecule agonists, cell-based qHTS assay (AID 1963590)
In short: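 HEK 293T CRE-bla, 2,000 cells/well, 18 h preincubation 37 C/5% CO2; cpds (DMSO) pinned, 3 h; LiveBLAzer B/G FRET substrate, 2 h RT.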

[19] = p53 small molecule agonists, cell-based qHTS assay with rat liver microsomes: qHTS cell viability counter screen (AID 1963580); also: nearly all actives have a fitted effect of over 45% in size; also: potency is read from the fitted curve at half-maximal effect
In short: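 p53RE-bla HCT-116 cells (4,000/well) rested 5 h at 37 C, then given Tox21 compounds in DMSO with rat liver microsomes (0.5 mg/mL final) plus NADPH (0.5 mg/mL final) for 16 h at 37 C. Viability read by CellTiter-Glo luminescence after 30 min at room temperature.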

[20] = molecular target: Beta-2 adrenergic receptor (Homo sapiens) (UniProt P07550); experiment: Adrenergic beta2 receptor (ADRB2) small molecule agonists, cell-based qHTS assay (AID 1963593); also: potency is read from the fitted curve at half-maximal effect;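 as to activation: CHO cells stably overexpressing human ADRB2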
In short: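 CHO cells stably over-expressing ADRB2 were plated overnight at 37C, then dosed with compounds plus a stimulation mix containing 100uM IBMX and 25uM Ro-20-1724 for 0.5hr at room temperature. cAMP was measured by HTRF competition, 1hr.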

| Compound | Potency [1] | Potency [2] | Potency [3] | Potency [4] | Potency [5] | Potency [6] | Potency [7] | Potency [8] | Potency [9] | Potency [10] | Potency [11] | Potency [12] | Potency [13] | Potency [14] | Potency [15] | Potency [16] | Potency [17] | Potency [18] | Potency [19] | Potency [20] |
| --- | --- | --- | --- | --- | --- | --- | --- | --- | --- | --- | --- | --- | --- | --- | --- | --- | --- | --- | --- | --- |
| C=C(Cl)CSC(=S)N(CC)CC | inactive | 66.8 µM (active) | inactive | inactive | inactive | inactive | inactive | inactive | inactive | inactive | inactive | inactive | inactive | inactive | inactive | – | – | – | – | – |
| N#CCc1ccc(Cl)cc1 | inactive | inactive | inactive | inactive | inactive | inactive | inactive | inactive | inactive | inactive | inactive | inactive | inactive | inactive | inactive | inactive | inactive | inactive | – | – |
| CCN(C(C)=O)c1cccc(-c2ccnc3c(C#N)cnn23)c1 | inactive | inactive | inactive | inactive | inactive | inactive | inactive | – | – | – | – | – | inactive | inactive | inactive | inactive | inactive | inactive | inactive | inactive |
| CC(=O)[C@H]1CC[C@H]2[C@@H]3CC[C@H]4C[C@H](O)CC[C@]4(C)[C@H]3C(=O)C[C@]12C | inactive | inactive | inactive | inactive | inactive | inactive | – | inactive | inactive | inactive | inactive | – | inactive | inactive | inactive | inactive | – | inactive | – | – |
| [F][Sn]([c]1ccccc1)([c]1ccccc1)[c]1ccccc1 | 0.864 µM (active) | 0.545 µM (active) | inactive | inactive | inactive | 2.89 µM (active) | – | inactive | 30.9 µM (active) | – | – | – | inactive | inactive | 2.73 µM (active) | – | – | – | 11.5 µM (active) | inactive |
| CC(C)(C)OO | inactive | inactive | inactive | inactive | inactive | – | inactive | inactive | inactive | inactive | inactive | inactive | inactive | inactive | inactive | inactive | – | inactive | inactive | – |
| NC(=O)c1ccc(N)nc1 | inactive | inactive | inactive | inactive | inactive | – | – | inactive | inactive | inactive | inactive | inactive | inactive | inactive | inactive | inactive | inactive | inactive | inactive | – |
| CCCCP(CCCC)CCCC | inactive | inactive | inactive | inactive | inactive | – | inactive | – | inactive | inactive | inactive | inactive | inactive | – | inactive | inactive | inactive | – | inactive | inactive |
| CC(C)(C)NC[C@H](O)c1ccc(O)cc1Cl | inactive | inactive | inactive | inactive | inactive | inactive | – | – | inactive | – | inactive | inactive | – | inactive | 0.0841 µM (active) | inactive | – | – | inactive | 0.006 µM (active) |
| CC(=O)C(Cl)(Cl)Cl | 16.6 µM (active) | 20.9 µM (active) | inactive | inactive | inactive | 24.8 µM (active) | inactive | – | inactive | – | inactive | – | – | inactive | inactive | inactive | inactive | – | – | – |
| CCOP(=S)(OCC)Oc1ccc(S(C)=O)cc1 (configuration not stated) | inactive | inactive | – | inactive | – | inactive | – | inactive | inactive | inactive | inactive | inactive | inactive | inactive | inactive | – | inactive | inactive | inactive | inactive |
| CCC1(c2ccccc2)C(=O)N(COC)C(=O)N(COC)C1=O | inactive | inactive | inactive | inactive | – | inactive | – | inactive | inactive | inactive | inactive | inactive | inactive | 10.6 µM (active) | inactive | – | inactive | inactive | inactive | inactive |
| Cc1ccccc1 | inactive | inactive | – | – | inactive | inactive | inactive | – | – | – | – | – | – | – | – | inactive | – | – | inactive | – |
| [Hg+2].[I-].[I-] | 4.33 µM (active) | 1.22 µM (active) | – | inactive | inactive | 18.2 µM (active) | – | inactive | 49 µM (active) | inactive | – | – | – | – | 27.3 µM (active) | inactive | 4.58 µM (active) | – | 12.9 µM (active) | – |
| O=Cc1ccc2c(c1)OCO2 | inactive | inactive | inactive | inactive | – | – | – | inactive | inactive | inactive | – | inactive | inactive | inactive | inactive | – | inactive | inactive | inactive | – |
| N#CC(C#N)=NNc1cccc(Cl)c1 | 8.63 µM (active) | 7.7 µM (active) | – | 2.45 µM (active) | inactive | – | inactive | inactive | inactive | inactive | inactive | – | inactive | inactive | inactive | inactive | – | – | – | – |
| C/C=C/C=O | inactive | 58.4 µM (active) | inactive | – | – | inactive | – | inactive | inactive | inactive | inactive | inactive | inactive | inactive | inactive | – | inactive | inactive | inactive | – |
